In the supplement of paper PMC12669032:
A number with no mark means an inactive call.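 Rule for the calls: active = AUC reduced over 20% with Padj below 0.05 in at least 2 of 3 replicates; inactive = otherwise.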

Columns and labels:
Assay in all cases: growth AUC relative to DMSO control (median of replicates) (fraction); higher = more growth (less inhibition), active = hit call of the paper
Details in all cases: 20 µM; 24 h
Akkermansia muciniphila = tested on: Akkermansia muciniphila
In short: (§1)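 Three biological replicates, each grown on a separate day, were combined as a median for every value. In each, a gut bacterial monoculture in mGAM started at OD600 0.05 and grew anaerobically at 37 °C with 20 µM compound (1% DMSO), with OD600 read hourly over 24 h. Area under the growth curve was normalised against the plate median of solvent-only wells, or against row and column medians on the industrial chemical plate, after the minimum OD was set to 0.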

Bacteroides caccae = tested on: Bacteroides caccae
In short: as §1

Bacteroides clarus = tested on: Bacteroides clarus
In short: as §1

Bacteroides dorei = tested on: Bacteroides dorei
In short: as §1

Bacteroides stercoris = tested on: Bacteroides stercoris
In short: as §1

[1] = tested on: Bacteroides thetaiotaomicron
In short: as §1

Bacteroides uniformis = tested on: Bacteroides uniformis
In short: as §1

[2] = tested on: Bifidobacterium longum subsp. longum
In short: as §1

Clostridium difficile = tested on: Clostridium difficile
In short: as §1

Collinsella aerofaciens = tested on: Collinsella aerofaciens
In short: as §1

SMILES | growth AUC (Akkermansia muciniphila) | growth AUC (Bacteroides caccae) | growth AUC (Bacteroides clarus) | growth AUC (Bacteroides dorei) | growth AUC (Bacteroides stercoris) | growth AUC [1] | growth AUC (Bacteroides uniformis) | growth AUC [2] | growth AUC (Clostridium difficile) | growth AUC (Collinsella aerofaciens)
CCCCCCCCCc1ccc(O)cc1 | 1.02 | 1.03 | 0.739 (active) | 1.01 | 0.0469 (active) | 1.01 | 0.289 (active) | 0.929 | 1.03 | 0.925
O=C1C=CC(=O)C=C1 | 0.97 | 0.991 | 0.992 | 1.01 | 1.02 | 1.01 | 1 | 1.01 | 0.997 | 0.992
Nc1ccc(Cc2ccc(N)c(Cl)c2)cc1Cl | 0.988 | 0.994 | 0.981 | 1.01 | 0.931 | 0.971 | 0.968 | 1.02 | 1 | 1
CNC(=O)Oc1cccc2c1OC(C)(C)O2 | 0.915 | 1.07 | 1.01 | 0.982 | 1.02 | 1.04 | 0.997 | 1.06 | 1.06 | 1
COP(=S)(OC)Oc1cc(Cl)c(I)cc1Cl | 1.09 | 0.999 | 0.959 | 0.985 | 1.04 | 0.964 | 0.954 | 0.918 | 0.937 | 0.941
CC1(C)C(/C=C(\Cl)C(F)(F)F)C1C(=O)OC(C#N)c1cccc(Oc2ccccc2)c1 (stereo not given) | 0.989 | 0.951 | 1.02 | 1.01 | 1.19 | 0.995 | 0.993 | 1.12 | 1.04 | 0.969
CCNc1nc(Cl)nc(NC(C)(C)C#N)n1 | 0.889 | 1.02 | 0.983 | 1.04 | 0.946 | 0.998 | 0.986 | 0.946 | 1.05 | 0.997
CCS(=O)(=O)c1cccnc1S(=O)(=O)NC(=O)Nc1nc(OC)cc(OC)n1 | 0.976 | 1.01 | 0.983 | 0.993 | 0.963 | 0.981 | 0.974 | 0.995 | 0.942 | 1
CC1(C)CCC(Cc2ccc(Cl)cc2)C1(O)Cn1cncn1 (stereo not given) | 1.01 | 0.874 | 0.925 | 0.98 | 1.35 | 0.93 | 0.937 | 1.03 | 0.973 | 0.95
COC(=O)Nc1cccc(OC(=O)Nc2cccc(C)c2)c1 | 0.871 | 0.991 | 0.983 | 1.02 | 0.99 | 1.01 | 0.994 | 1.03 | 1.02 | 0.926
COP1(=S)OCc2ccccc2O1 (stereo not given) | 1.01 | 0.973 | 0.979 | 0.999 | 1.02 | 0.993 | 0.986 | 0.972 | 0.97 | 1.04
CCNP(=S)(OC)O/C(C)=C/C(=O)OC(C)C (stereo not given) | 0.983 | 0.966 | 0.957 | 0.998 | 1 | 0.953 | 0.993 | 0.983 | 0.986 | 1.01
CCNS(=O)(=O)C(F)(F)C(F)(F)C(F)(F)C(F)(F)C(F)(F)C(F)(F)C(F)(F)C(F)(F)F | 0.945 | 0.986 | 0.906 | 1.02 | 0.896 | 0.993 | 0.966 | 0.905 | 1.04 | 1.13
C=CCN(CC=C)C(=O)C(Cl)Cl | 0.976 | 1.02 | 1 | 1.01 | 1.01 | 0.99 | 0.985 | 0.974 | 0.973 | 0.978
CCOP(=S)(OCC)SCCS(=O)(=O)CC | 1.05 | 1.02 | 1 | 0.977 | 1.03 | 0.99 | 0.986 | 1.01 | 1 | 0.995
CS(=O)(=O)NC(=O)c1cc(Oc2ccc(C(F)(F)F)cc2Cl)ccc1[N+](=O)[O-] | 1.03 | 1.01 | 0.955 | 0.972 | 0.875 | 0.993 | 0.992 | 1.04 | 0.94 | 0.951
CCCN(CCC)C(=O)SCc1ccccc1 | 1.04 | 0.994 | 0.996 | 0.976 | 1.13 | 0.972 | 0.985 | 0.967 | 0.987 | 0.998
OCC(O)CCl (stereo not given) | 1.01 | 1.01 | 0.998 | 1.01 | 1.02 | 0.984 | 1 | 0.965 | 1.01 | 1.01
CCC(C)n1c(=O)[nH]c(C)c(Br)c1=O (stereo not given) | 1.12 | 0.833 | 0.99 | 0.952 | 1.13 | 0.911 | 0.775 (active) | 1.02 | 0.945 | 0.96
CC(C)Oc1cc(-n2nc(C(C)(C)C)oc2=O)c(Cl)cc1Cl | 1.21 | 0.984 | 0.942 | 0.982 | 0.884 | 0.987 | 0.898 | 0.962 | 0.932 | 0.921
CCCN(CCC)c1c([N+](=O)[O-])cc(C(F)(F)F)cc1[N+](=O)[O-] | 1.02 | 1.02 | 1.04 | 1.03 | 1.05 | 0.976 | 1.01 | 1.1 | 1 | 1.01
COP(=S)(OC)Oc1ccc(S(C)=O)c(C)c1 (stereo not given) | 0.88 | 1.02 | 1.01 | 1.03 | 1.16 | 0.962 | 1.03 | 1.02 | 1.01 | 1.03
COC(=O)COc1cc(Cl)c(Cl)cc1Cl | 0.868 | 1.01 | 0.952 | 1 | 1.01 | 0.97 | 0.966 | 0.906 | 1.01 | 1
Cc1ccccc1[N+](=O)[O-] | 1 | 0.996 | 1 | 1.02 | 1.01 | 1.01 | 0.995 | 0.991 | 1 | 1
O=C(Nc1ccccc1)Nc1cnns1 | 0.941 | 0.868 | 0.921 | 0.918 | 1.04 | 0.941 | 1.01 | 1.03 | 0.936 | 0.969
CNC(=O)O/N=C/C(C)(C)S(C)=O (stereo not given) | 0.978 | 1.04 | 0.991 | 1.01 | 1.02 | 0.988 | 1.03 | 0.935 | 1.01 | 1.02
O=C1C2CC=CCC2C(=O)N1SC(Cl)(Cl)Cl (stereo not given) | 0.981 | 1.03 | 1.01 | 1.03 | 1.08 | 1.01 | 1.02 | 0.981 | 1.04 | 1.02
CN(C)C(CSC(N)=O)CSC(N)=O.Cl | 1.13 | 0.993 | 1.04 | 1.08 | 1.02 | 1.06 | 1.15 | 1.05 | 1 | 1.03
C=CCNC(=O)c1c([Si](C)(C)C)sc(C)c1C | 0.751 | 0.964 | 0.973 | 0.978 | 0.961 | 0.96 | 0.973 | 0.966 | 0.968 | 0.981
